In the library only some 3.5% were active in any assay of this set; here they are far more common.
FBW7 activator: activators of human E3 ligase FBW7; Q969H0; AlphaScreen FBW7–phospho-cyclin E peptide binding, activator screen; normalized activity (activation), % at 26.1 µM; 650,000 compounds, 0.13% hits; in the data active = normalized activity above about 1.9%;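 also: purified mutant Fbw7 with reduced substrate affinity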
TEAD-YAP inh: TEAD-YAP interaction inhibition. HEK-TIYL cells, TEAD-Gal4/YAP UAS-luciferase luminescence. inhibition, % at 9.12 µM. 640,000 compounds, 1.4% hits. AID 1259422; in the data active = inhibition above about 32%;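 also: 0% = median of test compound wells and 100% = reference inhibitor wells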
GPR151 activ: activators of human GPR151. 650,000 compounds, 1% hits. activation, % at 11.2 µM. PathHunter beta-arrestin GPR151 cells, luminescence. Q8TDV0; in the data active = activation above about 4.9%;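 also: 0% = median of compound wells and 100% = cells with positive control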
MITF primary: inhibitors of human MITF. AlphaScreen MITF homodimerization, bead proximity signal. inhibition, % at 2.6 µM. 650,000 compounds, 0.91% hits. AID 1259374; in the data active = inhibition above about 50%;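 also: 0% = vehicle wells with protein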
Target sequence (O75030 whole entry, looked up): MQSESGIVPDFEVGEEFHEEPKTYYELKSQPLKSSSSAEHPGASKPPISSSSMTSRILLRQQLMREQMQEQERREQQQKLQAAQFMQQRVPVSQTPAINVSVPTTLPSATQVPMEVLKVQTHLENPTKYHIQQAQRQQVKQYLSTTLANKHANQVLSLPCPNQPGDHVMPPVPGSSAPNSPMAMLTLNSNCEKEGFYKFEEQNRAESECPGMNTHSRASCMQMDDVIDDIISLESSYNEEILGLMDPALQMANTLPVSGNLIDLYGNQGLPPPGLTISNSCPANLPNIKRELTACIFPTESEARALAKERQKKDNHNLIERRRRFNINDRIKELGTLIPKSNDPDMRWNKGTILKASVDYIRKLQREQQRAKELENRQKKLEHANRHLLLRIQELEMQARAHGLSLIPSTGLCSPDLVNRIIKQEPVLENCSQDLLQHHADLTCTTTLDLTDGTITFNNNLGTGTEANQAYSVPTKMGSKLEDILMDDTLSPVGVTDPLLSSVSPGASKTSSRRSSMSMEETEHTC
GPR151 confirm: confirmation of human GPR151 activators | shares compounds with GPR151 activ | GPR151 PathHunter beta-arrestin cells, luminescence, 90 min; % of EA-reagent control over plate median | activation, % at 11.2 µM | 6,700 tested, under 10 active | AID 1508609;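 active = mean percent activation across replicates above the confirmation screen cutoff of 4.91%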
GPR119 ag: GPR119 activation, counter-screen for GPR151 activators | shares compounds with GPR151 activ | GPR119 PathHunter beta-arrestin cells, luminescence, 90 min; 0 = compound-well median, 100 = enzyme-acceptor control | activation, % at 11.2 µM | 6,700 compounds, 0.3% hits | AID 1508611;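 active = mean percent activation in the counterscreen above 29.09%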;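 also: counterscreen on off-target GPR119 to flag nonselective hits from the GPR151 activator screen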
An asterisk follows results filed as active; / = no result shown.

SMILES	FBW7 activator	TEAD-YAP inh	GPR151 activ	MITF primary	GPR151 confirm	GPR119 ag
COc1ccccc1NC(=O)Cn1cc(C(=O)c2ccccc2)c(=O)c2ccccc21	0	4	3	8	/	/
CCCCCCCCCCCCCCCCCCOC[C@H](COP(=O)(O)OCC[N+](C)(C)C)OC(C)=O	/	/	5.2*	-13	0	-7
CCOc1cc(/C=N/NC(=O)c2cc(-c3ccc(C)o3)[nH]n2)ccc1O	0	21	7.0*	15	0	-8
O=C(O)c1cccc(-c2cnc(NCCCc3ccccc3)c3nccn23)c1	0	-3	-1	-25	/	/
O=C(COc1ccccc1Br)Nc1ccc(F)cc1F	0	-68	-1	13	/	/
Cc1cc(Nc2ccc(F)c(Cl)c2)nc(-n2nc(C)cc2C)n1	1	6	-1	15	/	/
CC(NC(=O)c1ccc2c(c1)OCO2)C1CCCO1 (stereo not drawn)	0	-14	5.5*	4	1	13
C#CCOc1ccc(Cl)cc1C1C2=C(CC(C)(C)CC2=O)N(C)C2=C1C(=O)CC(C)(C)C2	0	2	5.1*	3	1	10
CC1CCCC(C)N1C(=O)Cn1nnc2c(cnn2-c2ccccc2)c1=O (stereo not drawn)	0	-7	-1	13	/	/
O=C(NCCc1ccc(O)cc1)c1ccc2nc(Nc3ccc(-n4ccnc4)cc3)sc2c1	0	3	2	2	/	/
CC(C)(C)c1nnc(NC(=O)c2ccc(Cl)nc2Cl)s1	0	-39	8.1*	-10	-1	-5
CCOc1cc(/C=C2\C(=O)NC(=O)N(c3ccc(Br)c(C)c3)C2=O)ccc1O	0	5	5.0*	3	0	-6
Cc1ccc(NC(=S)N(Cc2ccccc2)Cc2cccs2)cc1	0	-10	2	13	/	/
COc1ccccc1/C=C/C(=O)NCc1ccco1	0	-5	8.9*	6	-1	-13
O=C(c1ccccc1)N1N=C(c2ccccc2)CC1c1ccc2c(c1)OCO2 (stereo not drawn)	0	5	0	-9	/	/
NC(=O)c1c(NC(=O)CCSc2ccccc2)sc2c1CCCC2	0	-57	-1	6	/	/
CC(C)N(C)Cc1nnnn1CC(=O)NC1(c2ccccc2)CC1	0	-1	8.3*	10	0	3
Cc1cc(C)c2sc(NC(=O)CCC3CCCC3)nc2n1	0	-11	5.3*	-6	1	-7
CC(=O)c1cccc(NC(=O)c2ccc(C(C)(C)C)cc2)c1	0	-37	1	1	/	/
COC(=O)C1=C(O)/C(=C\c2ccc(F)cc2)N=C1C	0	6	8.6*	-6	1	-7
O=C(CSc1nc2ncccc2[nH]1)Nc1ccc(F)c(Cl)c1	0	4	7.2*	7	0	0
Cc1ccc(Cl)cc1N1CCN(C(=O)c2ccc3c(c2)NC(=O)C(CSCc2cccc(F)c2)N3)CC1 (stereo not drawn)	0	4	3	2	/	/
Cc1ccc(/C(O)=C2/C(=O)C(=O)N(Cc3cccnc3)C2c2ccccc2F)cc1 (stereo not drawn)	0	9	1	8	/	/
O=C(c1ccc(C#CC2(O)CCCCC2)cc1)N1CCN(c2ccccc2)CC1	0	1	2	9	/	/
CCOc1ccc(NS(=O)(=O)c2ccc3c(c2)n(C)c(=O)n3C)cc1	0	0	15*	-7	-1	-11
SMILES	FBW7 activator	TEAD-YAP inh	GPR151 activ	MITF primary	GPR151 confirm	GPR119 ag
CC(=O)N1CCC(N(C(=O)Nc2c(F)cccc2F)C(C)C)CC1	0	-4	9.1*	5	-1	0
CC(=O)c1cccc(NC(=O)C2CCCCN2S(=O)(=O)c2ccc(Cl)s2)c1 (stereo not drawn)	0	5	1	3	/	/
O=C(N/N=C/c1ccc(C(=O)O)cc1)C(=O)Nc1cccc(Br)c1	0	6	9.3*	1	0	0
Cc1sc(N=C(N)N)nc1-c1ccc2c(c1)CCN2C(=O)C1CCCCC1	0	5	5.1*	6	0	-1
Cc1ccc(N(C(C)C(=O)NCc2ccccn2)S(C)(=O)=O)cc1C (stereo not drawn)	0	-3	5.4*	7	1	11
COC(=O)C1=C(C)NC2=C(C(=O)CC(C)(C)C2)C1c1ccccc1C(F)(F)F (stereo not drawn)	0	14	1	-8	/	/
COc1cc(/C=N/N=C2\NC(=O)C(CC(=O)O)S2)ccc1OCC(=O)O (stereo not drawn)	0	1	0	10	/	/
O=C(CCC1=NS(=O)(=O)c2ccccc2N1)Nc1ccccc1	0	4	6.2*	5	0	-4
CCOC(CNC(=O)c1ccc2cc[nH]c2c1)(OCC)c1ccncc1	0	-6	7.3*	5	-1	-2
c1ccc2sc(SCc3cn4ccsc4n3)nc2c1	0	-64	0	-31	/	/
CCOC(=O)Cn1c(=NC(=O)c2cc(=O)c3ccccc3o2)sc2cc(F)ccc21	0	1	5.1*	-3	0	3
CCC1CN(Cc2nc3ccccc3[nH]2)Cc2cc(OC)ccc2O1 (stereo not drawn)	0	2	-1	-16	/	/
CSc1ccc2nc(NC(=O)c3ccccc3C)sc2c1	0	-39	-6	5	/	/
CSc1nnc(C)c(=O)n1COC(=O)c1cc2ccccc2o1	0	9	7.5*	10	-1	1
CC(C)(C)C(=O)N1CCc2nc3ccccn3c(=O)c2C1	0	3	6.8*	-4	0	-5
OC1CCN(Cc2cccc(F)c2)CC1	0	1	0	28	/	/
Cc1cccc(NC(=O)C(c2ccc(Cl)cc2Cl)N2CCC2=O)c1 (stereo not drawn)	0	9	7.8*	-4	1	1
COc1ccc(C2/C(=C(/O)c3ccccc3)C(=O)C(=O)N2CCCn2ccnc2)c(OC)c1 (stereo not drawn)	0	2	5.9*	-21	2	-4
CCCC1NC(=S)N(C2CCCCC2)C1=O (stereo not drawn)	0	-7	1	-9	/	/
O=S(=O)(NCCc1csc(-c2ccccc2)n1)c1ccc(Cl)cc1	0	1	1	-31	/	/
CC(=O)c1ccc(NC(=O)CSc2ccc3nnc(-c4ccccc4)n3n2)cc1	0	10	2	21	/	/
O=C(CSc1nnc(COc2ccccc2)n1-c1ccccc1)NC1CCCCC1	0	6	-2	21	/	/
Cc1ccc(-c2cc(C(=O)Nc3cccnc3)c3cc(Br)ccc3n2)o1	0	-2	6.5*	-5	-1	-11
CSc1ccccc1C(=O)Nc1ccccc1Cl	0	10	8.2*	6	-1	5

High-throughput results (PubChem)
